Test results published in ChEMBL document CHEMBL4888484, “Replenishing the malaria drug discovery pipeline: Screening and hit evaluation of the MMV Hit Generation Library 1 (HGL1) against asexual blood stage Plasmodium falciparum ,using a nano luciferase reporter read-out” (2022).
The campaign covered roughly 4,800 compounds. About 420 (8.8%) showed an effect of 50% or more. Shown is part of a subset that was picked to be rich in strong results.

system: Plasmodium falciparum; experiment: Confirmatory screen in NF54 nanoGlo assay, in single point, at 2uM, 72h; format: functional, Erythrocyte; conditions: timepoint 72 hour

Structure (SMILES)	% Inhibition [%]
O=c1[nH]c2cc3c(cc2c(=O)n1Cc1nc(-c2ccc(Cl)cc2)no1)OCO3	-1
C[C@@H](CN)N(C)c1ccnc2cc(Br)cnc12	98
C[C@H](O)CNCc1ccc(Cl)cc1Cl	-8
CCn1c(=O)c(N2CCN(C(=O)Nc3cccc(C(F)(F)F)c3)CC2)nc2ccccc21	-2
CN(Cc1ccc(F)c(F)c1)S(=O)(=O)C[C@H]1CCN(C(=O)OCc2ccccc2)C1	-10
COc1cc(NC(=O)c2cc(-c3cccc4ccccc34)[nH]n2)cc(OC)c1OC	10
Cc1ccccc1S(=O)(=O)c1cc2cc(Br)cc(Br)c2nc1N	0
Cc1ccc(Cn2c(=O)c(C(=O)NCc3ccc4c(c3)OCO4)nn(-c3ccc(C(C)C)cc3)c2=O)cc1	64
CC(C)(CC(=O)Nc1ccc2oc(C3CC3)nc2c1)C(=O)O	-2
CCS(=O)(=O)Nc1ccc(S(=O)(=O)NC[C@@H](c2ccccc2OC)N2CCCCC2)c(C)c1	-1
CN1CCN(C(=O)CNC(=O)c2cccc(Cl)c2)CC1	-2
COc1cccc(C(=O)Nc2noc(-c3cccc(OC)c3)c2-c2ccc(Cl)cc2)c1	-11
CCc1ncoc1C(=O)NCC(F)(F)c1cc(F)cc(F)c1	-10
Fc1cccc(F)c1CNC[C@@H]1NCCc2ccccc21	-5
COc1cc(C(=O)NCCN2CCOCC2)cc2occc12	-4
COc1cccc(-c2nc3n(c2C(=O)NCC(C)C)CCS3(=O)=O)c1	-2
CCOC(=O)Oc1c(OC)cc(C(=O)Nc2ccc3c(c2)sc(=O)n3C)cc1OC	6
COc1cccc(CNC(=O)c2sc(Nc3ccc(C)cc3C)nc2C)c1	-13
CCCN(Cc1c(C)nn(-c2ccccc2)c1N1CCN(CC)CC1)S(=O)(=O)c1ccc(C)cc1	-5
O=C(CNC(=O)c1ccc(C(F)(F)F)cc1)Nc1cnc2c(c1)COCC2	-1
CC(C(=O)N1N=CCC1(O)C(F)(F)F)n1nc(C(F)(F)F)cc1C1CC1 (centres undefined)	-1
COc1cccc(CNCCCN2CCOCC2)c1OCc1ccc(Cl)cc1Cl	-1
Cc1cc(C)nc(NCCC[C@H]2CCCCO2)n1	-6
COc1nc2ncnc(OC)c2nc1C#N	3
COc1cc(C(=O)Nc2ccc3sc(NC(=O)c4cc(OC)c(OC)c(OC)c4)nc3n2)cc(OC)c1OC	56

Structure (SMILES)	% Inhibition [%]
CC1(C)CN(C(=O)CN2CCOCC2=O)C2CCCC21 (centres undefined)	-16
Cc1cc(C)nc(-n2nc(-c3ccc(Cl)cc3)c3c2NC(=O)C[C@@H]3c2ccc3c(c2)OCO3)n1	-7
O=C(c1ccnn1C(F)F)N1N=CC[C@]1(O)C(F)(F)F	-5
CC(=O)c1cccc(NC(=O)[C@@]23CCC(=O)N2c2ccccc2C(=O)N3C)c1	76
NC(=O)c1cccc(NC(=O)CC2=CCCCC2)n1	-11
Cc1cnccc1NCCNC1CCN(c2ccc(Cl)cc2)CC1	99
CC(=O)c1ccc(NC(=O)Cn2c(-c3ccccc3)nc(C)cc2=O)cc1	4
CCCN1CCN(CC(=O)Nc2sccc2C#N)c2cc(F)ccc21	2
Cc1ccc(C(=O)C[n+]2cc(-c3ccc(-c4ccccc4)cc3)n(C)c2N)cc1	4
N#CCC(=O)Nc1nc(-c2ccc(Oc3ccccc3)cc2)cs1	-4
O=C(Cc1cccs1)Nc1ncc(Cc2ccccc2)s1	4
O=C1Nc2ccccc2O[C@H]2C[C@@H]1N(CC1CC1)C2	-10
COc1ccc(Cn2nc(C)n(-c3cccc(F)c3)c2=O)cc1	-1
CC1CC(NS(=O)(=O)CCCC(F)(F)F)CCN1 (centres undefined)	-4
CC(C)CS(=O)(=O)Nc1ccccc1C(N)=O	-5
Cc1ccc(NCc2ncccn2)cc1OCC1CCCCC1	1
CCOc1cc(C)ccc1S(=O)(=O)NC(C)C	-3
O=C(Nc1nc(Cc2ccccc2)cs1)C1CCOCC1	2
CC(C)(C)c1cc([C@H](c2ccc(Cl)cc2)N2CCCCC2)cc(C(C)(C)C)c1O	2
CC[n+]1c(/C=C/N(C)c2ccccc2)oc2ccc(-c3ccccc3)cc21	89
Cc1cc(C)c(NC(=O)OCc2cccc3cccnc23)c(C)c1	83
c1ccc(CCNc2nc(-c3ccccn3)cs2)cc1	12
COc1cc(CNCCN2CCOCC2)ccc1OCc1cccc(C)c1	-2
CCOc1c(CNC(C)(C)C)cccc1OC	-9
CC[N+](CC)(CC(=O)OC1CC2CCC1(C)C2(C)C)CC(=O)OC1CC2CCC1(C)C2(C)C (centres undefined)	83

Structure (SMILES)	% Inhibition [%]
O=C(c1cncc(Br)c1)N1CC[C@H](c2nc(C3CCOCC3)no2)C1	-2
CN(C)c1c(F)c(F)c2cc3c(C(C)(C)C)nn(C)c3nc2c1F	3
CNC(=O)c1cc(Br)cnc1NC	3
CCOCCC1(CNC(=O)c2cc(C)n[nH]2)CCC1	-1
COc1ccc(OC)c(NC(=O)CN2CCc3[nH]c4ccc(F)cc4c(=O)c3C2)c1	72
Cc1ccc(Cl)c(OCn2ccc(C(=O)Nc3ccc(Br)cn3)n2)c1	-16
Cc1ccc(OCCNc2cc([C@H]3C[C@H](N)C3)nc(C3CC3)n2)cc1C	31
Cc1cc(-c2ccccc2)nc2sc(-c3ccccc3)c([O-])[n+]12	-2
CCCCCc1c(C)nc2[nH]n(-c3ccccc3)c(=O)c2c1O	-19
O=C(CN1CCC[C@H]1C1CCCC1)NCC1CCCCC1	27
O=C1CC(c2cccc(NC(=O)CCc3ccccn3)c2)CC(=O)N1	3
Cc1c(C(=O)c2ccc(Cl)c(Cl)c2)sc2nc3cc(F)c(F)cc3n12	-11
COc1ccc(CCNC(=O)c2cc3c(=O)[nH]c(C)cn3n2)cc1OC	67
COc1ccc(Nc2nnc(-c3ccc(NC(=O)C(=O)NCCCn4ccnc4)cc3)s2)cc1	56
CCC[N+]1(CC#C[C@@](O)(c2ccccc2)C2(C)CCCC2)CCCCC1	46
O[C@@]1(CN2CCC(COc3ccc4c(c3)CCC4)CC2)CCCNC1	52
CCCn1nc(-n2cnnc2)c(NC(=O)c2ccc3c(c2)OCO3)c1C	-4
O=C(Cc1ccc(F)cc1F)N1CCc2[nH]nc(C(=O)N3CCN(c4ccccc4)CC3)c2C1	3
Cc1cc(NC(=O)Cn2c(=O)n(CCc3ccccc3)c(=O)c3ccccc32)no1	4
COc1ccc(-n2nc(C)c(Cc3ccc(Cl)cc3)c2O)cc1	0
COc1ccc2c(c1)CCN2S(=O)(=O)c1ccc2c(c1)OCCO2	-4
Cc1ccccc1C(=O)N(Cc1cccc(F)c1)c1ccc(CC(=O)NCCN2CCCCC2)cc1	44
COc1ccc(-c2nccn3cc(C(=O)NCCc4ccncc4)nc23)cc1	-1
CC(C)(C)CCN1CCN(S(=O)(=O)C[C@H]2CCCS(=O)(=O)C2)CC1	-3
Cc1ccc(C(=O)Nc2c(C(N)=O)sc3nc(C(F)F)cc(C4CC4)c23)cc1	-16

Structure (SMILES)	% Inhibition [%]
Cc1ccc2nc(C3CC3)cc(C(=O)N3C[C@@H](O)C[C@H]3CO)c2c1	-4
Cc1ccnc2nc(C(=O)N(C)c3ccc(Cl)cn3)nn12	16
COC(=O)c1cc(Cl)c(Cl)cc1N	-6
c1nc2nc[nH]c(NC3CCCCC3)c-2n1	10
Cc1ccc(N2CCCC2)c(C(=O)N2CCN(Cc3c(C)nc4cc(C)ccn34)CC2)c1	3
c1cn(CCCOc2ccc3c(c2)OCO3)nn1	3
Cc1cccc(NC(=O)c2cc(C)nc3c2c(C)nn3-c2ccc(F)cc2)c1	-2
C=CCOC(=S)NC(=O)Cc1ccccc1Cl	7
O=C(Cn1ccnc1)N1CCCCCC1CC(O)c1ccccc1 (centres undefined)	0
O=S(=O)(c1ccccc1)N1CCN(S(=O)(=O)c2ccc(Cl)cc2)C1	2
CC1([C@@](O)(C#CC[N+]2(C)CCCCC2)c2ccccc2)CCCC1	50
CCOC(=O)c1ncn(C2CCCCC2)c1N	1
Cc1cnn(Cc2cc(C(=O)N(C)Cc3nc4ccccc4n3C)no2)c1	-6
O=C(O)C1CC=CCC1C(=O)N1CCCCCC1 (centres undefined)	2
Cc1nn(C)cc1S(=O)(=O)N1CCC[C@@H]1CCc1ccccn1	-12
CC(C)N(CC(=O)Nc1nccs1)Cc1ccccn1	68
Cc1c(C)n(C[C@H](O)Cn2c(C(F)(F)F)nc3ccccc32)c2c(Cl)cccc12	-6
COc1ccc(N(Cc2ccc(F)cc2)S(=O)(=O)c2ccc3nncn3c2)cc1	-13
Cn1nc(N)c2cc(C(F)(F)F)ccc21	-2
CN(CC(=O)Nc1ncccn1)S(=O)(=O)c1ccc2c(c1)OCCCO2	-7
CC1(C)CC[C@H](NC(=O)CCNc2ncccn2)c2ccccc21	-8
Cc1ccc(S(=O)(=O)N2CCN(C(=O)c3cc(C4CC4)nc4c3c(C)nn4C(C)C)CC2)cc1	-1
COc1ccsc1S(=O)(=O)N1CCC(n2ccnc2)CC1	-3
CCOC(=O)n1c(=O)[nH]c2ccc(Br)cc21	-10
